Results on 50 compounds are retold here after PubChem BioAssay AID504332 (National Center for Advancing Translational Sciences (NCATS), 2011).

The whole screen tested about 350,000 compounds, of which about 31,000 (8.9%) were called active. About 15% were inconclusive and are not listed. The call rests on the fitted dose curve; in most records, active means well fitted inhibition curve with a large enough effect; inconclusive means small, poorly fitted or top-dose-only effect; inactive means no such curve, though single readings can be large or run the other way. Shown is part of a subset that was picked to be rich in actives.
On the % scale 0 is the no-effect control and ±100 the full control effect; potency means the concentration at half of the fitted maximal effect.

This assay deals with Histone-lysine N-methyltransferase EHMT2 (Homo sapiens) (UniProt Q96KQ7). Description: qHTS Assay for Inhibitors of Histone Lysine Methyltransferase G9a. Further: nearly all actives have a fitted effect of over 75% in size. Particulars: G9a H3K9 monomethylation, AlphaScreen, 2 h; series mostly up to 59 µM; activity, negative = inhibition: at the top concentration. The procedure, abridged: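 Enzyme 20 nM + cpd, 15 min RT; add b-H3K9 pep 500 nM / SAM 20 uM; 2 h RT; anti-H3K9me1 Ab 0.5 ug/mL + SA donor / anti-rabbit acceptor beads 20 ug/mL each, 10 min; AlphaScreen read.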
Sequence of Histone-lysine N-methyltransferase EHMT2 (Homo sapiens) (Q96KQ7 913-1193 limits assumed): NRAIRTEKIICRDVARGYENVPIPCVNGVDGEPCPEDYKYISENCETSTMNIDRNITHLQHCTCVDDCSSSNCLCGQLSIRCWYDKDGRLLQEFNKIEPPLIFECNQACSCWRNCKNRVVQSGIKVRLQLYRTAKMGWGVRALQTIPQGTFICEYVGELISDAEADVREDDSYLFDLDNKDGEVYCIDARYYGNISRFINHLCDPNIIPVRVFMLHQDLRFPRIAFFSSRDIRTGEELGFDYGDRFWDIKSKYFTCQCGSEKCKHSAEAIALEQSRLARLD
In general terms: qHTS replaces the single test concentration by a dilution series.
Consider `COc1ccccc1C(=O)NCCC(=O)NCC(c1ccco1)N1CCCCC1` (stereo not given), for which the activity, negative = inhibition was -3.11% [at 102 µM] (inactive).
Same read-out and setting: the value for `CCCNC(=O)c1ccc(N2CCC3(CC2)CC(c2cccc(Br)c2)=NO3)c(NC(=O)c2ccco2)c1` was 7.48% [at 2.33 µM] (inactive); that for `O=C(CN1c2ccccc2S(=O)(=O)c2ccccc21)Nc1cccc(C(F)(F)F)c1` was -10.5% (inactive).
As for `O=C1c2ccccc2C(=O)c2c1cccc2N1CCN(Cc2ccccc2)CC1`, the Potency was 10 µM (active).
With `S=c1[nH]nc(COc2ccccc2)n1-c1ccccc1`, the Potency is 2.51 µM (active).
In the case of `Cc1n[nH]c(=O)c2c(NC(=O)COC(=O)c3ncc(Cl)c(Cl)c3Cl)oc(C)c12`, the “activity, negative = inhibition” value was 5.9% [at 0.501 µM] (inactive).
`CC(=O)Oc1cccc(N2C(=O)CC(Nc3ccc(N4CCOCC4)cc3)C2=O)c1` (stereo not given): the “activity, negative = inhibition” value was -45.5% [at 12.7 µM] (inactive).
As to `COc1ccc(Nc2ncc3c(n2)CCN(C(=O)OC(C)(C)C)C3)cc1`, the “activity, negative = inhibition” value is -31.3% (inactive).
On the same count and under the same terms, the result for `CC(=O)c1c(C)[nH]c(C(=O)CN2C(=O)NC(C)(C)C2=O)c1C` reads 3.15% [at 0.501 µM] (inactive); that for `COc1ccccc1Cn1c(=S)[nH]c2cc(C(=O)N3CCN(C)CC3)ccc2c1=O`, 19.2% (inactive).
Same read-out and setting: the result for `O=c1c2ccccc2nnn1CSc1nc2sc3c(c2c(=O)n1CC1CCCO1)CCC3` (stereo not given) reads 8.89% (inactive); that for `CCOc1ccc(CCNC(=O)COC(=O)c2c(OC)cccc2OC)cc1OCC`, -6.24% [at 2.33 µM] (inactive).
As to `O=C(COC(=O)Cn1[nH]c(=O)c2ccccc2c1=O)Nc1ncc(Cl)cc1Cl`, the Potency is 56.2 µM (active).
Regarding `COc1cccc(-n2cc3c(c2-c2ccccc2)c(=O)n(C)c(=O)n3C)c1`, the Potency is 25.1 µM (active).
Same read-out and setting: the value for `O=C(CN1CCCCCC1)Nc1ccc(Br)cc1[N+](=O)[O-]` was 35.5 µM (active).
Consider `COc1ccccc1/C=C/C1=NC(=C\N(C)C)/C(=O)O1`, for which the “activity, negative = inhibition” value is 0.665% (inactive).
The same measure, in the same setting: the result for `CN(C)S(=O)(=O)c1ccc(N2CCCC2)c(C(=O)Nc2ccc(Br)cc2F)c1` reads 26.4% [at 2.33 µM] (inactive).
With `Cc1cc(N2C(=O)C(=O)/C(=C(/O)c3ccc(Cl)cc3)C2c2cccc(Br)c2)no1` (stereo not given), the “activity, negative = inhibition” value is -2.11% (inactive).
As for `COc1cccc(C2=CC(=O)C[C@H](c3ccc(OC)c(OC)c3)C2)c1`, the “activity, negative = inhibition” value was -2.09% [at 2.33 µM] (inactive).
Same read-out and setting: the result for `CS(=O)(=O)c1ccc(-c2nnc(NC(=O)c3ccc4c(c3)OCCO4)o2)cc1` reads 44.7% (inactive).
The same measure, in the same setting: the result for `O=C(O)COc1nsnc1N1CCOCC1` reads 20.7% [at 102 µM] (inactive); that for `O=C(NCCS(=O)(=O)c1ccc(Br)cc1)c1ccccc1Cl`, 37.8% [at 102 µM] (inactive); that for `C=CCOc1ccc(C(=O)Nc2ccccc2C(=O)N2CCCC2)cc1`, 0.754% [at 102 µM] (inactive).
Still for that read-out and setting: the result for `O=C(CSc1nnc(-c2cccnc2)n1CCc1ccccc1)NCc1ccccc1` reads 16.6% (inactive); that for `COCc1nnc(NC(=O)CS(=O)(=O)Cc2ccccc2)s1`, -27% [at 12.7 µM] (inactive); that for `Cc1ccc(C)c(Cn2c(=O)n(CCC(=O)NCc3ccc4c(c3)OCO4)c(=O)c3sccc32)c1`, -4.46% (inactive).
Take `COc1ccccc1NC(=O)CSc1nc2sc3c(c2c(=O)n1-c1ccccc1)CCN(C)C3`: the Potency was 39.8 µM (active).
As for `CC(C)(C)c1cc(CN2CCN(CCC#N)CC2)cc(C(C)(C)C)c1O`, the Potency was 17.8 µM (active).
Turning to `C/C(=N\NC(=O)Cc1ccccc1[N+](=O)[O-])c1cccnc1`, the “activity, negative = inhibition” value was 79.8% [at 102 µM] (inactive).
Same read-out and setting: the result for `C=CCN(C(=O)Nc1ccc2c(c1)nc(C)n2C)c1ccccc1` reads 10.6% [at 12.7 µM] (inactive); that for `N#C/C(=C\c1cccc(F)c1)c1nc(-c2cc3c(ccc4ccccc43)oc2=O)cs1`, 6.36% (inactive).
On the same count and under the same terms, the result for `O=S(=O)(Nc1ccc(-c2ccc(N3CCOCC3)nn2)cc1)c1cc(Cl)ccc1Cl` reads -28.8% [at 2.33 µM] (inactive).
Same read-out and setting: the result for `Cc1ccc(S(=O)(=O)CC(=O)Nc2nnc(C)s2)cc1` reads -6.86% [at 102 µM] (inactive).
`O=C(NCCS(=O)(=O)N1CCN(c2ccc(F)cc2)CC1)c1ccccc1Br`: the “activity, negative = inhibition” value is 2.38% (inactive).
Same read-out and setting: the result for `COc1ccc(CCNc2ncnc3c2cnn3-c2ccc(C)cc2)cc1` reads 5.54% (inactive).
As for `CCOc1ccc2nc(N(CCCN(C)C)C(=O)c3ccc(C(=O)c4ccccc4)cc3)sc2c1`, the Potency was 44.7 µM (active).
Still for that read-out and setting: the value for `CCc1c(C)sc(NC(=O)c2cccs2)c1C(N)=O` was 11.2 µM (active).
Same read-out and setting: the result for `CC(Oc1cccc(Cl)c1)C(=O)Nc1ccc(S(=O)(=O)Nc2ncccn2)cc1` (stereo not given) reads 35.5 µM (active); that for `O=S1(=O)CCN2C(=N1)SC1=C2CCN(Cc2ccccc2)C1`, 20 µM (active).
Consider `CSc1ncccc1C(=O)Nc1ccc(C)cn1`, for which the “activity, negative = inhibition” value is 36.7% [at 102 µM] (inactive).
The same measure, in the same setting: the value for `Cc1ccc(C(=O)N/C(=C\c2ccc(F)cc2)C(=O)NCCN2CCOCC2)cc1` was -3.65% [at 102 µM] (inactive).
Turning to `CCc1ccccc1NC(=O)c1sc2nc3c(cc2c1N)CN(Cc1ccccc1)CC3`, the “activity, negative = inhibition” value is -9.21% (inactive).
Same read-out and setting: the value for `CCc1ccc(CN(Cc2ccco2)C(=O)COc2ccc(Cl)c(C)c2)cc1` was 91.2% (inactive); that for `Cc1cccc(OCc2nnc(SCn3nnc4ccccc4c3=O)o2)c1` was 2.43% (inactive).
The same measure, in the same setting: the result for `CCNC(=O)CSc1nc(-c2ccccc2)cs1` reads -2.39% [at 102 µM] (inactive); that for `COc1ccc([C@H]2CC(=O)C=C(/C=C/c3ccc(Cl)cc3)C2)cc1`, 9.28% [at 2.33 µM] (inactive).
Take `Cc1ccc(C)c(NC(=O)CCC(=O)NNC(=O)c2cccs2)c1`: the “activity, negative = inhibition” value is 35.9% (inactive).
On the same count and under the same terms, the result for `CC(OC(=O)CCC(=O)c1ccccc1)C(=O)Nc1ccc(F)cc1` (stereo not given) reads -46% (inactive); that for `CN(CC(=O)NNC(=O)CNC(=O)c1ccccc1Cl)S(=O)(=O)c1ccc(Cl)cc1`, 4.73% [at 0.501 µM] (inactive).
With `O=C(Cc1ccc(F)cc1)N/N=C/c1ccc2c(c1)OCO2`, the “activity, negative = inhibition” value is 17.5% [at 102 µM] (inactive).
